Compounds with a hit are over-represented: about 1.1% of the library has one in this group of screens.
NCOA2 inhibitor: human SRC2 (NCOA2) inhibition | Q15596 | HEK293 GAL4-SRC2 luciferase reporter, luminescence | inhibition, % at 9 µM | 370,000 tested, 0.17% active | AID 651957;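 active = inhibition above the mean inhibition of all tested compounds plus 3 SD, set per campaign, cut at about 52% in these data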;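 also: 0% = DMSO treated cells and 100% = cells given Gossypol at 36 µM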
SRC1 inh: inhibitors of human steroid receptor coactivator 1 (SRC1). HEK293 GAL4-SRC1 luciferase reporter, luminescence. Q15788. 360,000 tested, 0.12% active. inhibition, % at 3.6 µM;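 active = inhibition above the campaign mean plus 3 SD, with each screening campaign given its own cutoff, cut at about 60% in these data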;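 also: 0% = DMSO treated cells and 100% = gossypol at 36 µM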
Target sequence (Q15788 whole entry, looked up, the tested form may be a part): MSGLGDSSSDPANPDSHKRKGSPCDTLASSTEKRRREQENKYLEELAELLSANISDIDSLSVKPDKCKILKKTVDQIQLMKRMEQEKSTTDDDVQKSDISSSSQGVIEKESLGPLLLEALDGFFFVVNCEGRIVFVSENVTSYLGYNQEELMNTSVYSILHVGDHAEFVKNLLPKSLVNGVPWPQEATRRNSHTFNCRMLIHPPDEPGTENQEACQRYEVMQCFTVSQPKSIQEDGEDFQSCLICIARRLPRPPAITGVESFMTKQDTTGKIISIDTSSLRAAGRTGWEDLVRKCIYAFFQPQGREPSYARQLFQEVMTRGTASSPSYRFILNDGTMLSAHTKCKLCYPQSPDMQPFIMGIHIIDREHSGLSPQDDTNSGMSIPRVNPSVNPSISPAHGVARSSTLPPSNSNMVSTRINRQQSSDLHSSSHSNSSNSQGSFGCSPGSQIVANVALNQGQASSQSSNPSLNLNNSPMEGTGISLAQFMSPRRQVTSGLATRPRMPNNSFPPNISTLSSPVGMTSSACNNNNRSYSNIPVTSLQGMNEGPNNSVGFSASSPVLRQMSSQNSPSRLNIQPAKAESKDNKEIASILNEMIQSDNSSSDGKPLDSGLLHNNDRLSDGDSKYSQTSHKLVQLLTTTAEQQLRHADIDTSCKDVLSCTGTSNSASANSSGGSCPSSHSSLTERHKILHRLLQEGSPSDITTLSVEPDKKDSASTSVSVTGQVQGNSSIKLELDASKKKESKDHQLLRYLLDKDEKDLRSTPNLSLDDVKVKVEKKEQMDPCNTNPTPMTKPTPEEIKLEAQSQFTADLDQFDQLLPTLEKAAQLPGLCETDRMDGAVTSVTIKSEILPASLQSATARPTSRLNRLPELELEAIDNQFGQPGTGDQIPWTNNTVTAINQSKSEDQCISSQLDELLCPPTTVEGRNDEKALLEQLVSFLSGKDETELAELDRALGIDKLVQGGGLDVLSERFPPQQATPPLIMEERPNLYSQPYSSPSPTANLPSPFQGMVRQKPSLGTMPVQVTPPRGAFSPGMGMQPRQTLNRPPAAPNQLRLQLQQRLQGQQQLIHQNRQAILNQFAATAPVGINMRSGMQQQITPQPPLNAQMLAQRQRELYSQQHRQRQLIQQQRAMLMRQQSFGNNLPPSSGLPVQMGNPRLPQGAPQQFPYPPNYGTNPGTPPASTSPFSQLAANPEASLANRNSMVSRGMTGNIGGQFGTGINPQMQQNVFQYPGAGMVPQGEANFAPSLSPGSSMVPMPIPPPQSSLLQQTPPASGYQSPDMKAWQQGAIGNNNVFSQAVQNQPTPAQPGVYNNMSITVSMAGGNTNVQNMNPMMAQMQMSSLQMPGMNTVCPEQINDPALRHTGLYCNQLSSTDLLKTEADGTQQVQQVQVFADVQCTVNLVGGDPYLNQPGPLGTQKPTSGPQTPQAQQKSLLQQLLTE
GalR3 antagonist: antagonists of human GalR3; 360,000 tested, 0.44% active; inhibition, % at 3 µM; HEK293 GalR3-CNG cAMP membrane potential fluorescence; galR3 body fused to GalR1 C-terminus; AID 651719; O60755;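 active = inhibition above the screen-wide average plus 3 SD, cut at about 13% in these data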;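 also: forskolin and galanin both at EC90 stimulate the cells; cAMP rise reported by CNG channel membrane potential dye signal; 0% = forskolin plus galanin with DMSO and 100% = forskolin alone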
SRC3 inh: inhibitors of human steroid receptor coactivator 3 (SRC3); Q9Y6Q9; HEK293 GAL4-SRC3 luciferase reporter, luminescence; inhibition, % at 3.6 µM; 360,000 tested, 0.17% active;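 active = inhibition above a per-campaign cutoff, the mean of all compounds plus 3 SD, cut at about 60% in these data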;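 also: 0% = DMSO-treated cells and 100% = gossypol-treated cells at 36 µM; higher means less SRC3-driven luciferase light from the GAL4 reporter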
LRH-1 inv ag: inverse agonists of human LRH-1 (NR5A2) | 360,000 tested, 0.13% active | HEK293T StAR-luciferase reporter, LRH-1 transfected, 24 h | O00482 | inhibition, % at 3.6 µM;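 active = inhibition above the mean inhibition of all tested compounds plus 3 SD, cut at about 73% in these data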;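 also: 0% = DMSO wells and 100% = reporter-only cells lacking LRH-1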
NR2F2 inh: blocks human COUP-TFII nuclear receptor; inhibition, % at 8.6 µM; HEK293T NGFI-A luciferase reporter, luminescence; P24468; AID 686940; 370,000 tested, 0.7% active;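 active = inhibition above a per-plate cutoff, mean inhibition of test wells between control levels plus 3 SD, cut at about 38% in these data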;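 also: cells cotransfected with COUP-TFII expression vector driving the NGFI-A reporter; 0% = median of COUP-TF2 test wells and 100% = reporter-only cells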
Gal4-VP16 ctr: counter-screen for COUP-TFII antagonists: inhibitors of VP16; AID 687007; inhibition, % at 8.5 µM; 2,500 tested, 25% active; shares compounds with NR2F2 inh; HEK293 Gal4-VP16 luciferase reporter, luminescence; in the data active = inhibition above about 13%
COUP-TFII conf: confirmation of human COUP-TFII (NR2F2) inhibitors | inhibition, % at 8.5 µM | 2,500 tested, 45% active | HEK293 NGFI-A luciferase reporter, luminescence | shares compounds with NR2F2 inh | AID 687008;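 active = mean inhibition over three repeats above a set limit taken from the earlier primary screen, cut at about 38% in these data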;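 also: 100% = cells given the luciferase reporter alone without the COUP-TF2 vector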
* marks the source's active call; other numbers are inactive results; x = no result given.

SMILES	NCOA2 inhibitor	SRC1 inh	GalR3 antagonist	SRC3 inh	LRH-1 inv ag	NR2F2 inh	Gal4-VP16 ctr	COUP-TFII conf
COc1ccc(CCNC(=S)N2CCC(C(=O)c3ccc(F)cc3)CC2)cc1OC	36.6	-19.7	-3.5	26.7	17.3	43.2*	5.2	27.4
CC1OC2CC(=O)OC2C2=C1C(=O)c1c(O)cccc1C2=O (stereo unspecified)	95.5*	90.6*	-10.2	95.7*	104.0*	107.5*	97.2*	110.4*
Cc1oc(-c2ccc(Cl)cc2)nc1CS(=O)CC(=O)NCCCN1CCOCC1 (stereo unspecified)	4.2	-24.8	0.6	-3.7	-9.1	-2.3	x	x
COc1cccc(CN(C)C(=O)c2cccc(S(=O)(=O)N3CCN(c4ccccc4)CC3)c2)c1OC	-1.0	3.9	-0.6	32.0	3.0	52.4*	-0.7	21.4
COCC(=O)N[C@@H]1C[C@@H]2O[C@H](CO)CC[C@@H]2O[C@@H]1CCc1ccc(-c2ccccc2)cc1	15.4	x	x	x	x	13.6	x	x
Cc1ccc(C)c(S(=O)(=O)NCc2ccncc2)c1	28.4	1.1	2.2	11.3	11.4	42.8*	-2.6	16.6
COc1ccc(CN(C)C(=O)c2ccc(OCC(=O)Nc3cccc(C(F)(F)F)c3)c(OC)c2)c(OC)c1	16.7	6.6	54.8*	29.3	11.6	70.9*	1.6	58.7*
CC(C)(C)n1ncc2c(=O)n(CC(=O)OCc3ccccc3)cnc21	32.6	42.1	-3.8	60.0	10.3	60.7*	59.2*	80.5*
O=S1(=O)CC2c3ccccc3CN2CN1Cc1ccc(F)cc1 (stereo unspecified)	-15.8	x	x	x	x	-9.1	x	x
O=C(NCCc1ccccc1)OCc1cn(Cc2cccc(Cl)c2)nn1	0.6	x	x	x	x	8.7	x	x
CC(NCc1ccco1)C(=O)N1CCN(c2ccc(F)cc2)CC1 (stereo unspecified)	-32.9	x	x	x	x	-8.3	x	x
O=C(NCc1ccccc1)c1cc(C2CCCN(C(=O)C3CCCCC3)C2)on1 (stereo unspecified)	4.0	-21.2	-3.8	-6.2	-3.4	101.4*	-15.7	-16.2
Cc1cc(C)n(-c2ccc(C(=O)Nc3ccc(C)c(S(=O)(=O)N(C)C)c3)cc2)n1	12.2	8.1	0.1	22.3	3.0	48.4*	-3.9	24.2
COC(=O)[C@]12C[C@H](CC(=O)NCCC(C)C)C(=O)N(Cc3cccc4ccccc34)C1=C[C@H](C(C)C)O[C@@H]2C1CC1	12.0	x	x	x	x	-4.5	x	x
Cc1ccc(C)c(C(=O)OCC(=O)Nc2cccc(S(=O)(=O)N3CCCCC3)c2)c1	10.6	-1.7	-8.0	2.1	2.4	43.3*	2.5	29.6
CC1=C(C(=O)OCc2ccc3c(c2)OCO3)C(c2ccc(Cl)cc2)NC(=O)N1 (stereo unspecified)	59.2*	75.4*	-4.4	65.0*	61.8	47.8*	28.8*	37.0
C[N+](C)(C)CCC(=O)N1C/C(=C/c2ccccc2)C(=O)/C(=C\c2ccccc2)C1	5.6	-14.8	2.9	15.8	-8.3	71.8*	21.7*	29.2
S=C(Nc1ccc(Cl)cc1)c1nc2ccccc2s1	-33.1	-59.0	-2.5	-67.5	-45.0	-23.3	x	x
COc1ccc(N=C2SCC(=O)N2CCc2ccc(OC)c(OC)c2)cc1	6.8	0.9	-0.3	20.4	0.7	-22.6	x	x
CC(C)C[C@@H]1COc2cc(Br)ccc2S(=O)(=O)N1Cc1cn(CCC2OCCCO2)nn1	42.5	x	x	x	x	-7.0	x	x
CC(=O)c1cc(-c2ccccc2)c(=O)n2c1CCC2	20.5	x	x	x	x	1.6	x	x
CCCCCCCCCCCCCCCCn1cc[n+](C)c1	15.9	5.0	-2.1	37.0	54.3	47.1*	12.6	49.0*
COc1ccc(OCC(=O)Nc2ccc(S(=O)(=O)N3CCOCC3)cc2)cc1	-2.3	0.8	0.1	9.5	6.9	6.0	x	x
O=C(N=C1N(Cc2ccccc2)C[C@]2(C=C3CCCCC3n3c(=O)n(-c4ccccc4)c(=O)n32)N1C(=O)OCc1ccccc1)c1ccccc1 (stereo partly specified)	-9.7	x	x	x	x	20.0	x	x
CC(C)C[C@H](NC(=O)c1cccs1)C(=O)N1CCC[C@H]1C(=O)NCc1ccccc1	18.0	x	-6.4	x	x	-11.1	x	x
SMILES	NCOA2 inhibitor	SRC1 inh	GalR3 antagonist	SRC3 inh	LRH-1 inv ag	NR2F2 inh	Gal4-VP16 ctr	COUP-TFII conf
COc1ccc(-c2cc(C(=O)N(C3CCCCC3)C3CCCCC3)no2)cc1	-6.5	x	x	x	x	-6.9	x	x
c1ccc(CN2C3=NCCN3c3ccccc32)cc1	-10.5	-10.1	-1.6	9.3	-18.6	-3.4	x	x
COC(=O)[C@]12C[C@H](CC(=O)N3CCN(C(=O)c4ccco4)CC3)C(=O)N(Cc3ccc(Cl)cc3Cl)C1=C[C@H](C1CCCC1)O[C@@H]2C	20.9	x	x	x	x	-7.2	x	x
CCCn1c2c(c(=N)c3c1CCC3)CCCC2	20.5	24.3	-2.6	13.8	60.2	24.8	x	x
C[n+]1ccc(/C=C/c2ccc(Br)cc2)cc1	-11.7	-1.8	-1.0	-4.2	-6.4	-11.6	x	x
Cc1nc2ccc(NC(=O)c3cccs3)cc2c(=O)n1Cc1ccc(Cl)cc1	10.1	27.6	-12.9	37.2	50.6	58.6*	8.3	45.7*
COc1ccc(CCNC(=O)c2ccc(CS(=O)(=O)c3ccc(Cl)cc3)o2)cc1OC	14.9	10.9	-4.3	25.3	31.0	48.6*	1.2	26.7
CCOC(=O)Cc1csc(NC(=O)/C=C/c2ccc(Cl)cc2)n1	-2.1	-1.4	-6.0	-11.0	-14.0	44.2*	-65.7	4.5
COc1ccccc1CNC(=O)c1cccc(S(=O)(=O)N2CCN(c3ccc(F)cc3)CC2)c1	-16.8	-7.5	-2.2	7.0	19.5	4.5	x	x
CC(=O)c1cccc(NC(=O)C2Cc3c(-c4cccc(C(C)=O)c4)ccnc3O2)c1 (stereo unspecified)	-21.0	16.2	-6.2	7.1	3.2	48.0*	4.6	15.7
CCOc1ccc(NC(=O)c2ccc(OCC3CCCO3)cc2)cc1S(=O)(=O)N(CC)CC (stereo unspecified)	4.2	1.0	-6.4	7.3	-5.7	13.0	x	x
CN(C)S(=O)(=O)c1cccc(NC(=O)CNc2cccc(S(=O)(=O)N3CCCCC3)c2)c1	5.1	18.6	-8.6	24.0	33.1	44.9*	2.8	20.0
COc1ccc(-n2c(C)cc(C(=O)CSc3ccc(NC(C)=O)cc3)c2C)cc1	-5.2	-25.7	-1.0	-13.2	-7.2	-15.6	x	x
Cc1ccc(OCCN2CCN(C(=O)CCC(=O)Nc3nnc(C(C)C)s3)CC2)cc1	17.3	8.0	-3.5	20.3	25.0	41.3*	-6.1	21.7
Cc1ccc(NC(=O)c2ccc(OC(F)(F)F)cc2)cc1S(=O)(=O)N(C)C	12.7	2.2	-0.2	12.7	27.4	54.7*	-9.1	35.5
CC(C)Nc1ncnc2c1ncn2[C@H]1CN(Cc2ccc(-c3ccccc3)cc2)C[C@@H](CO)O1	24.5	18.0	-3.5	-2.6	23.6	49.2*	2.7	17.6
CCOc1cc(/C=N/NC(=O)c2ccc(=O)n(C)c2)ccc1O	-26.4	-5.5	-9.8	-1.6	24.0	3.4	x	x
N=c1c2c(n(Cc3ccc(Br)cc3)c3c1CCC3)CCCC2	-19.3	42.4	0.0	74.8*	92.7*	68.3*	24.3*	60.6*

Screens (PubChem)
